{"source": "PubChem BioAssay AID1671463", "about": "(Sanford-Burnham Center for Chemical Genomics, 2021)", "note": "Among all 370,000 compounds or so, about 520 (0.14%) were called active. The sample holds actives, similar compounds and a random draw of the others, so the mix is not that of the screen. Cut-off read from the data, not from the text of the source: active = activation above about 40%; inactive = the rest.", "data": [{"target": "Atrial natriuretic peptide receptor 1 (Homo sapiens) (UniProt P16066)", "sequence (P16066 whole entry, looked up)": "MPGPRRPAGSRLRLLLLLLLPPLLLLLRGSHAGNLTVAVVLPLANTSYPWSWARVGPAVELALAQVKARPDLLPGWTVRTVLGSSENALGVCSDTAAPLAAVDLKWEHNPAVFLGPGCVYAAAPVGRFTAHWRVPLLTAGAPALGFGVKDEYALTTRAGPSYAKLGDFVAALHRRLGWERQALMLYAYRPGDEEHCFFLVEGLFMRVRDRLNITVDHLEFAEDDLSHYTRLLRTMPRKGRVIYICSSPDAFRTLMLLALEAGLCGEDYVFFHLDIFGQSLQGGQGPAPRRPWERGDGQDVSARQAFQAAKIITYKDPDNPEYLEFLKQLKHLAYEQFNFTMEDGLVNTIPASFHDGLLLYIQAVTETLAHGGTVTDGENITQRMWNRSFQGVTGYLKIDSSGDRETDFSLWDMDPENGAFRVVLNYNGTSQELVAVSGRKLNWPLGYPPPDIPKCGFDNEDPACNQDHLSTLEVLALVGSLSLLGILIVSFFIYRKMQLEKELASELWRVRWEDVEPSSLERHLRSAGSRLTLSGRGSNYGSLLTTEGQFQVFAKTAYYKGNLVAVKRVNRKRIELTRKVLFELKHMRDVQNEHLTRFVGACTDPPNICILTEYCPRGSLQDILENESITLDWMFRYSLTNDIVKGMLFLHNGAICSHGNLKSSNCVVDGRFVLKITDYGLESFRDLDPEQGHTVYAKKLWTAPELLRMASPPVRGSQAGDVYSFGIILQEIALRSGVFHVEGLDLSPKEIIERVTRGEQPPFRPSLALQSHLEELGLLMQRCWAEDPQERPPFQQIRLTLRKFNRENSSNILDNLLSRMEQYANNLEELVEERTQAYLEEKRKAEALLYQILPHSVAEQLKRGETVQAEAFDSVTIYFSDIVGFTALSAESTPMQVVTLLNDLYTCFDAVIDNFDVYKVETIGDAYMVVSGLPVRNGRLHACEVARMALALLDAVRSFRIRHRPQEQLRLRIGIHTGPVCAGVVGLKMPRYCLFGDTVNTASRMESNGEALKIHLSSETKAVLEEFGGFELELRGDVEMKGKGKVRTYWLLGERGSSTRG", "experiment": "GC-A stimulated cGMP production enhancers – HEK293 GC-A cells, cGMP TR-FRET, EC30 ANP, primary screen (AID 1671463)", "settings": "at 10 µM, stronger effect = higher value, 0% at EC30 ANP, 100% saturating ANP", "values": [{"smiles": "CCC(=O)Nc1c(C)n[nH]c1C", "activation": "-1.11% (inactive)"}, {"smiles": "O=C1CC[C@@H](COc2ccc3[nH]cc(-c4ccccc4)c3c2-c2ccccc2)N1", "activation": "2.69% (inactive)"}, {"smiles": "CCCc1nn(C)c2c(=O)[nH]c(-c3cc(S(N)(=O)=O)ccc3OCC)nc12", "activation": "53.2% (active)"}, {"smiles": "Fc1ccc(Nc2nnns2)cc1", "activation": "3.58% (inactive)"}, {"smiles": "CS(=O)(=O)c1ccc2nc(NC(=O)c3ccc(N4CCCC4=O)cc3)sc2c1", "activation": "62.2% (active)"}, {"smiles": "O=S(=O)(c1ccc(-c2ccccc2)cc1)N1CCCC1", "activation": "0.74% (inactive)"}, {"smiles": "COc1ccc(N(CC(=O)NCC2CCCO2)C(=O)CCC(=O)Nc2nccs2)c(OC)c1", "note": "(centres undefined)", "activation": "4.75% (inactive)"}, {"smiles": "COc1cc(NC(=O)c2ccc(CNc3c(N4CCCC4)c(=O)c3=O)cc2)cc(OC)c1OC", "activation": "-2.1% (inactive)"}, {"smiles": "Cc1nc(-c2nnc(SCC(=O)Nc3cc(C(F)(F)F)cc(C(F)(F)F)c3)n2C)cs1", "activation": "1.31% (inactive)"}, {"smiles": "CCOc1ccc(S(=O)(=O)N2CCC(c3ccccc3)CC2)cc1C(=O)O", "activation": "0.54% (inactive)"}, {"smiles": "Nc1c(-c2cccc(Cl)c2)cnn1-c1cccc([N+](=O)[O-])c1", "activation": "-2.54% (inactive)"}, {"smiles": "O=c1[nH]c2c(c(=O)n1-c1ccccc1)CCO2", "activation": "-0.17% (inactive)"}, {"smiles": "CC(=O)OCCN1CCCC12CCC(c1ccccc1)CC2", "note": "(centres undefined)", "activation": "4.33% (inactive)"}, {"smiles": "CC(=O)Oc1c(C(=O)c2nnc(C)o2)c(=O)n(Cc2ccccc2)c2ccccc12", "activation": "-0.69% (inactive)"}, {"smiles": "CC(=O)c1c(C)[nH]c(=S)c(C#N)c1-c1ccc(F)cc1", "activation": "5.29% (inactive)"}, {"smiles": "Cc1ccn(-c2cccc(-n3ccc(C)n3)n2)n1", "activation": "5.87% (inactive)"}, {"smiles": "O=C(CSc1nnc(-c2ccncc2)o1)NCc1ccc(Cl)cc1", "activation": "-2.38% (inactive)"}, {"smiles": "Cc1cccc(NC(=O)C2CCCN2S(=O)(=O)c2ccc(F)cc2)c1C", "note": "(centres undefined)", "activation": "0.56% (inactive)"}, {"smiles": "CC[C@H](C)[C@@H](C(=O)N1CCNCC1)n1cc([C@@H](N)Cc2ccc(O)cc2)nn1", "activation": "-0.45% (inactive)"}, {"smiles": "Cc1nc(-c2ccc(Cl)cc2)sc1C1(C)CC(c2ccccc2F)=NO1", "note": "(centres undefined)", "activation": "2.63% (inactive)"}, {"smiles": "c1coc(CCNc2ncnc3ccc(-c4ccc5c(c4)OCO5)cc23)c1", "activation": "43.1% (active)"}, {"smiles": "C#CCN([C@H](C(=O)OC)C(C)CC)S(=O)(=O)c1ccccc1Br", "note": "(some centres undefined)", "activation": "-4.19% (inactive)"}, {"smiles": "O=C(NCCc1ccccc1)c1c[nH]c2ccc(F)cc2c1=O", "activation": "1.93% (inactive)"}, {"smiles": "COc1cc(/C=C2/C(=O)ON=C2C)ccc1OCc1ccccc1F", "activation": "51.8% (active)"}, {"smiles": "Cc1cc(=O)n2nc(N3CCC(C(=O)Nc4c(F)c(F)c(F)c(F)c4F)CC3)sc2n1", "activation": "0.6% (inactive)"}, {"smiles": "Cc1ccc(Cn2c(=N)c(S(=O)(=O)c3ccc(C)cc3)cc3c(=O)n4ccccc4nc32)cc1", "activation": "0.3% (inactive)"}, {"smiles": "COC(=O)c1c(NC(=O)COc2ccc(Cl)cc2Cl)sc2c1CC(C)(C)NC2(C)C", "activation": "6% (inactive)"}, {"smiles": "O=C(Oc1ccc2c(c1)CCC2)N1CCOCC1", "activation": "4.74% (inactive)"}, {"smiles": "Cc1ccsc1C(=O)NCCc1ccco1", "activation": "5.29% (inactive)"}, {"smiles": "COc1cc(F)c(C2=CC(=O)CC(C)(C)C2)cc1F", "activation": "0.01% (inactive)"}, {"smiles": "Cc1nn(Cc2ccccc2)c(C)c1C(=O)N1CCN(CC(=O)Nc2ccccc2Cl)CC1", "activation": "4.37% (inactive)"}, {"smiles": "C=CCN1C(=O)[C@@H](CC(=O)NCCCCc2ccccc2)[C@]2(C(=O)OCC)CCCCC/C=C/12", "activation": "3.65% (inactive)"}, {"smiles": "O=C1CCC(=O)N1CCOP1(=O)COc2ccccc2OC1", "activation": "1.8% (inactive)"}, {"smiles": "CC1(c2ccc3ccccc3c2)NC(=O)N(CC(N)=O)C1=O", "note": "(centres undefined)", "activation": "3.94% (inactive)"}, {"smiles": "Cc1ccc(NC(=O)CN(C)C(=O)COC(=O)C(C)(C)Oc2ccc(Cl)cc2)cc1", "activation": "-1.24% (inactive)"}, {"smiles": "COC(=O)COc1ccc2c(=O)c(Oc3ccccc3Br)coc2c1", "activation": "46.5% (active)"}, {"smiles": "CCc1c(C)[nH]c(=S)c(C#N)c1C", "activation": "2.4% (inactive)"}, {"smiles": "COc1ccc2occ(C(=O)c3ccc(N=C(C)N(C)C)cc3)c2c1", "activation": "-4.34% (inactive)"}, {"smiles": "Cc1cccc(C(=O)Nc2ccccc2-c2nnn(CC(=O)Nc3ccc4c(c3)OCCO4)n2)c1", "activation": "-13.7% (inactive)"}, {"smiles": "Cc1[nH][nH]c(=O)c1C(c1ccc(-c2ccc(Cl)cc2)o1)c1c(C)[nH][nH]c1=O", "activation": "3.79% (inactive)"}, {"smiles": "Cc1nc(N2CCCC2C(=O)O)c2oc3ccccc3c2n1", "note": "(centres undefined)", "activation": "-1.86% (inactive)"}, {"smiles": "C#CCOc1ccccc1/C=C1/C(=O)ON=C1C", "activation": "25.7% (inactive)"}, {"smiles": "CC(C)COC(=O)n1c(=O)oc2ccc(S(=O)(=O)N3CCCCC3)cc21", "activation": "0.62% (inactive)"}, {"smiles": "CCc1c(C)sc(NC(=O)OC)c1C(=O)N1CCOCC1", "activation": "0.05% (inactive)"}, {"smiles": "CC(NC(=O)COc1ccc(-c2ccccc2)cc1)C1CCCO1", "note": "(centres undefined)", "activation": "3.26% (inactive)"}, {"smiles": "COCCN(Cc1ccccc1)C(=O)Cc1ccc(S(=O)(=O)N2CCOCC2)s1", "activation": "-2.49% (inactive)"}, {"smiles": "COc1ccc(C2CC(c3ccccc3)=NN2C(=O)c2ccc(Cl)c([N+](=O)[O-])c2)cc1", "note": "(centres undefined)", "activation": "69.5% (active)"}, {"smiles": "Cc1ccsc1C1C(C#N)=C(N)OC2=C1C(=O)CC(C)(C)C2", "note": "(centres undefined)", "activation": "1.86% (inactive)"}, {"smiles": "C[C@H](NS(=O)(=O)c1ccc(Cl)cc1)C(=O)OCC(=O)N1CCOCC1", "activation": "7.01% (inactive)"}, {"smiles": "Cc1ccc(C(=O)NC(=S)Nc2ccc3[nH]c(=O)[nH]c3c2)cc1C", "activation": "-4.45% (inactive)"}, {"smiles": "Cc1ccccc1CN1CCCCC(NC(=O)c2cccc(C#N)c2)C1=O", "note": "(centres undefined)", "activation": "1.67% (inactive)"}, {"smiles": "NC(=O)C1=C[C@H](c2csc3ccccc23)C[C@H](OCc2ccc(CO)cc2)O1", "activation": "-0.65% (inactive)"}, {"smiles": "COc1cc(/C=C2/C(=O)ON=C2C)ccc1OCc1cccc(F)c1", "activation": "52.6% (active)"}, {"smiles": "CCOC(=O)N1CCN(C(=O)CSc2nnc(-c3c[nH]c4ccccc34)n2CCOC)CC1", "activation": "-1.3% (inactive)"}, {"smiles": "Cc1noc(C)c1COc1cccc(C(=O)Nc2cccnc2)c1", "activation": "-4.16% (inactive)"}, {"smiles": "O=C(CSc1nnc(-c2ccncc2)o1)Nc1cccc(Cl)c1", "activation": "-5.53% (inactive)"}, {"smiles": "CN1C[C@]2(C=C3CCCCC3n3c(=O)n(-c4ccccc4)c(=O)n32)N=C1NC(=O)c1ccccc1", "note": "(some centres undefined)", "activation": "-1.71% (inactive)"}, {"smiles": "O=C(CN1C(=O)c2ccc([N+](=O)[O-])cc2C1=O)Nc1nnc(C2CC2)s1", "activation": "5.52% (inactive)"}, {"smiles": "COc1ccc(C2OC(=O)CC2C(=O)NC(C)C)cc1", "note": "(centres undefined)", "activation": "-0.27% (inactive)"}, {"smiles": "CN(CC(=O)Nc1c(Cl)cccc1Cl)C(=O)c1ccncc1", "activation": "3.63% (inactive)"}, {"smiles": "O=C(COC(=O)CSc1nnc(-c2ccc(Cl)cc2)o1)Nc1cc(Cl)cc(Cl)c1", "activation": "60.5% (active)"}, {"smiles": "COc1ccc(N(CCC#N)S(=O)(=O)c2ccc(Cl)cc2)cc1", "activation": "-7.67% (inactive)"}, {"smiles": "CCOC(=O)C(=O)N(Cc1ccccc1)c1ccccc1C(=O)Nc1cc(OC)ccc1OC", "activation": "-11.8% (inactive)"}, {"smiles": "Cc1csc(NC(=O)C2CCCN2C(=O)OCC(C)C)n1", "note": "(centres undefined)", "activation": "-0.58% (inactive)"}, {"smiles": "CCOc1ccc(NC(=O)CSc2ncnc3c2sc2ccccc23)cc1", "activation": "38.7% (inactive)"}, {"smiles": "Cc1ccc(Cl)cc1NC(=O)COC(=O)C1CCCCC1", "activation": "4.33% (inactive)"}, {"smiles": "COC(=O)Cc1ccc(OC(=O)C2CCN(S(=O)(=O)c3ccc(OC)c(OC)c3)CC2)cc1", "activation": "3.18% (inactive)"}, {"smiles": "COCCCN1C(=O)C(=O)/C(=C(/O)c2ccc(S(=O)(=O)N3CCOCC3)cc2)C1c1ccc(F)cc1", "note": "(centres undefined)", "activation": "1.53% (inactive)"}, {"smiles": "O=C(NCc1ccccc1)C(c1cccnc1)N(C(=O)c1csnn1)c1ccc(F)cc1", "note": "(centres undefined)", "activation": "2.49% (inactive)"}, {"smiles": "COc1ccccc1-n1nnnc1S(=O)(=O)Cc1ccc(Cl)cc1", "activation": "0.71% (inactive)"}, {"smiles": "Cc1ccc(N2C(=O)C3C4C=CC(CC4)C3C2=O)cc1Cl", "note": "(centres undefined)", "activation": "2.95% (inactive)"}, {"smiles": "COc1ccc(CCNC(=O)c2ccc(NC(=O)CC3SC(N4CCCCC4)=NC3=O)cc2)cc1OC", "note": "(centres undefined)", "activation": "-0.61% (inactive)"}, {"smiles": "Cc1cc(NC(=O)CS(=O)(=O)c2cn(C)c3ccccc23)no1", "activation": "1.25% (inactive)"}, {"smiles": "C=CCOc1ccc(/C=N/n2cncn2)cc1OC", "activation": "7.58% (inactive)"}, {"smiles": "COc1ccc(/C=C/CN2CCN(Cc3ccc(C)cc3)C(CCO)C2)cc1", "note": "(centres undefined)", "activation": "0.4% (inactive)"}, {"smiles": "CCCCN1C(=S)NC[C@@H]1C(C)CC", "note": "(some centres undefined)", "activation": "-0.8% (inactive)"}, {"smiles": "CS(=O)(=O)c1cccc(-c2ccc3nncn3c2)c1", "activation": "4.9% (inactive)"}, {"smiles": "CC1CCC(N2CC(=O)N(Cc3ccc4c(c3)OCO4)C(c3ccc(F)cc3)C2=O)CC1", "note": "(centres undefined)", "activation": "-15.6% (inactive)"}, {"smiles": "CC1CCCC(N2CCN(C(=O)c3ccc(F)cc3)CC2)C1", "note": "(centres undefined)", "activation": "5.28% (inactive)"}, {"smiles": "C#CCOc1ccc(/C=C2/C(=O)ON=C2C)cc1OCC", "activation": "43.3% (active)"}, {"smiles": "CN(C)CCn1c2c(c(SCC(=O)NCc3ccccc3)nc1=O)CCC2", "activation": "3.93% (inactive)"}, {"smiles": "O=C(OCC(=O)N1CCCC1)c1ccc(Cl)nc1", "activation": "-0.33% (inactive)"}, {"smiles": "COc1ccc([N+](=O)[O-])cc1NC(=O)CC1SC(=Nc2cccc(C)c2C)N(/N=C(\\C)c2ccc(C)cc2)C1=O", "note": "(centres undefined)", "activation": "0.41% (inactive)"}, {"smiles": "CSc1sc(C(=O)NNC(=O)c2ccc(Cl)cc2)c2c1C=CCC2", "activation": "-1.84% (inactive)"}, {"smiles": "CC(C)Oc1ccc(C(CC(=O)N2CCOCC2)C(C)C)cc1", "note": "(centres undefined)", "activation": "-1.14% (inactive)"}, {"smiles": "Cc1ccc(NS(=O)(=O)c2ccc(-c3coc(C)n3)cc2)c(C)c1", "activation": "4.2% (inactive)"}, {"smiles": "O=C1CCCCC1Sc1ccc(Cl)cc1[N+](=O)[O-]", "note": "(centres undefined)", "activation": "-7.33% (inactive)"}, {"smiles": "CCN(CC)S(=O)(=O)c1ccc(CNC(=O)CN2C(=O)NC3(CCc4ccccc43)C2=O)cc1", "note": "(centres undefined)", "activation": "-0.1% (inactive)"}, {"smiles": "C=CCOc1ccc(/C=C2/C(=O)ON=C2C)cc1OCC", "activation": "41% (active)"}, {"smiles": "COc1ccc(C(CC(=O)c2ccccc2)S(=O)(=O)c2ccccc2)cc1", "note": "(centres undefined)", "activation": "-10.5% (inactive)"}, {"smiles": "Cc1nc(-c2ccc(Cl)cc2)sc1C1(C)CC(c2ccc(Br)cc2)=NO1", "note": "(centres undefined)", "activation": "-0.28% (inactive)"}, {"smiles": "COC(=O)c1cn(C)c2ccc(S(=O)(=O)N3CC(C)CC(C)C3)cc2c1=O", "note": "(centres undefined)", "activation": "-6.76% (inactive)"}, {"smiles": "CC1(C)CC(=O)c2cnc3nc4ccccc4n3c2C1", "activation": "1.08% (inactive)"}, {"smiles": "[O-][n+]1c2c(nn1-c1ccc(Cl)c(Cl)c1)-c1nonc1CC2", "activation": "9.72% (inactive)"}]}]}
